Measured values from PubChem BioAssay (EPA / NIEHS).
Records with an inconclusive call do not appear. Active and inactive are the calls of the source. How the source made its calls, unless noted: active means hit-call score of the fitted dose curve at least 0.9, where 1 is the maximum; inactive means score below 0.9.

Columns and labels:
[1] = ATG_TAL_CIS: Attagene CIS-FACTORIAL HepG2 Assay for human TAL Basal Promoter (AID 2282966); details: HepG2 Attagene cis-factorial TAL promoter reporter; actives raise or lower the signal;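 further: background control endpoint measuring basal TAL promoter reporter mRNA not a specific factor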
How it was run: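 Background-control endpoint: basal TAL promoter reporter transcripts in transiently transfected HepG2, measured 24 h after dosing. Read-out by RT-PCR with fluorescent primer extension and capillary electrophoresis; gain or loss of signal fitted relative to DMSO.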

[2] = ATG_TGFb_CIS: Attagene CIS-FACTORIAL HepG2 Assay for human Transforming Growth Factor (TGF) (AID 2282967); details: HepG2 Attagene CIS TGFb reporter, mRNA transcription; actives raise or lower the signal
How it was run: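 After a 24-hour incubation with compound, transfected HepG2 cells were lysed for RNA; reporter cDNA was amplified, fluorescently end-labeled and separated by CE. DMSO served as baseline for bidirectional fits.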

[3] = ATG_VDRE_CIS: Attagene CIS-FACTORIAL HepG2 Assay for human Vitamin D Receptor Element (VDRE) (AID 2282968); details: HepG2 VDRE cis-reporter transcription, actives raise or lower the signal
How it was run: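 Measures endogenous factor activity through cis-element-driven reporter transcripts in transiently transfected HepG2. Cells are treated 24 h; reporter mRNA is quantified by RT-PCR and capillary electrophoresis; fitting is bidirectional.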

[4] = target: Steroid hormone receptor ERR1 (Homo sapiens) (UniProt P11474); test: ATG_ERRa_TRANS: Attagene TRANS-FACTORIAL HepG2 Assay for human Estrogen-Related Receptor alpha (ERRa) (AID 2282971; active means hit-call score of the fitted dose curve at least 0.9, where 1 is the maximum); details: HepG2 Attagene TRANS reporter, ERRa transactivation
How it was run: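 Reporter transcripts from ERRa-Gal4 chimera activity measured in transiently transfected human HepG2 cells 24 hours after dosing, using RT-PCR with 6-FAM primer extension, HpaI digestion and capillary electrophoresis; DMSO is baseline.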

[5] = target: X-box-binding protein 1 (Homo sapiens) (UniProt P17861); test: ATG_Xbp1_CIS: Attagene CIS-FACTORIAL HepG2 Assay for human X-box Binding Protein 1 (XBP1) (AID 2282972); details: HepG2 XBP1 cis-element reporter, Attagene multiplex; actives raise or lower the signal
How it was run: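 Reporter transcripts were quantified by RT-PCR with fluorescent primer extension and capillary electrophoresis after 24 h chemical exposure. Cells: transiently transfected HepG2 carrying cis-regulated reporter constructs; data fitted bidirectionally relative to DMSO.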

[6] = ATG_GAL4_TRANS: Attagene TRANS-FACTORIAL HepG2 Assay for GAL4 (Internal Marker) (AID 2282976; active means hit-call score of the fitted dose curve at least 0.9, where 1 is the maximum); details: HepG2 Attagene TRANS GAL4 internal marker reporter
How it was run: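 In transfected human HepG2 liver cells dosed 24 h, GAL4 reporter mRNA serves as a baseline marker. Detection by RT-PCR with fluorescent capillary electrophoresis, activity fitted upward relative to DMSO.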

[7] = target: Estrogen receptor (Homo sapiens) (UniProt P03372); test: ATG_ERa_TRANS: Attagene TRANS-FACTORIAL HepG2 Assay for human Estrogen Receptor alpha (ERa) (AID 2282970; active means hit-call score of the fitted dose curve at least 0.9, where 1 is the maximum); details: HepG2 Attagene TRANS ERa GAL4 reporter, mRNA
How it was run: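 Reporter transcripts were measured 24 h after dosing by RT-PCR with fluorescent primer extension and capillary electrophoresis. The system is transiently transfected HepG2 expressing exogenous NR-Gal4 chimeras driving GAL4-UAS reporters; DMSO is the baseline.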

[8] = target: Estrogen-related receptor gamma (Homo sapiens) (UniProt P62508); test: ATG_ERRg_TRANS: Attagene TRANS-FACTORIAL HepG2 Assay for human Estrogen-Related Receptor gamma (ERRg) (AID 2282977; active means hit-call score of the fitted dose curve at least 0.9, where 1 is the maximum;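 further: hits increase reporter signal over DMSO so potencies reflect activators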); details: HepG2 Attagene TRANS reporter, ERRg transactivation
How it was run: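 Exogenous NR-Gal4 chimera activity was assessed in HepG2 cells bearing transfected GAL4-UAS reporters. After 24 h dosing, total RNA underwent RT-PCR, fluorescent primer extension and HpaI digestion before capillary electrophoresis, with gain of signal scored against DMSO.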

[9] = ATG_M_19_TRANS: Attagene TRANS-FACTORIAL HepG2 Assay for M19 Transcription Factor (Internal Marker) (AID 2282974; active means hit-call score of the fitted dose curve at least 0.9, where 1 is the maximum); details: HepG2 Attagene TRANS-FACTORIAL M19 internal marker reporter
How it was run: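 Background-control readout: after 24 h chemical exposure of transfected HepG2 carrying GAL4-driven reporter units, RNA was reverse-transcribed, amplified, fluorescently labeled and sized by capillary electrophoresis; gain-of-signal fit against DMSO.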

X-box-binding protein 1 (Homo sapiens), sequence (P17861 whole entry, looked up): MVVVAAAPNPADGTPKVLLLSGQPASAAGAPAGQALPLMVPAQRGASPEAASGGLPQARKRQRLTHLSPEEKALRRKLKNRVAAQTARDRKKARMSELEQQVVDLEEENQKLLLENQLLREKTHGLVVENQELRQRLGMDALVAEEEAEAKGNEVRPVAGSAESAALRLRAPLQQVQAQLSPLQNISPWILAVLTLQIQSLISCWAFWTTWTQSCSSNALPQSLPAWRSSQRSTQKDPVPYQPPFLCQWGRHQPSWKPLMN
Estrogen receptor (Homo sapiens), sequence (P03372 whole entry, looked up, the tested form may be a part): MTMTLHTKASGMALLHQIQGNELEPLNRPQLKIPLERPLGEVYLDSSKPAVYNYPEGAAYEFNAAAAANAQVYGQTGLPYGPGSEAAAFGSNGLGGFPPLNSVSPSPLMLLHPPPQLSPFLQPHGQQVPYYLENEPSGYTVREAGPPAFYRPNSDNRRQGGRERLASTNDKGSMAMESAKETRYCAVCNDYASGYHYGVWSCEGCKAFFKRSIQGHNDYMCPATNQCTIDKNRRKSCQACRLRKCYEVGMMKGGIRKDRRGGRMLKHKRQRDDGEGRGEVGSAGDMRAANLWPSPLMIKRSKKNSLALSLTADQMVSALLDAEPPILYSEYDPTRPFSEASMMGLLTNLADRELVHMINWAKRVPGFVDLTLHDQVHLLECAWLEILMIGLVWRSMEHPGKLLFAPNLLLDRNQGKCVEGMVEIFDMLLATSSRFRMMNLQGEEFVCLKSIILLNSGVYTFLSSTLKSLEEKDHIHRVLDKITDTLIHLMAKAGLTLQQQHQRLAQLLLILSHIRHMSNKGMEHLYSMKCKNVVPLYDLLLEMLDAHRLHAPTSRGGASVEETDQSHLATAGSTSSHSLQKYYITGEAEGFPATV
Steroid hormone receptor ERR1 (Homo sapiens), sequence (P11474 whole entry, looked up, the tested form may be a part): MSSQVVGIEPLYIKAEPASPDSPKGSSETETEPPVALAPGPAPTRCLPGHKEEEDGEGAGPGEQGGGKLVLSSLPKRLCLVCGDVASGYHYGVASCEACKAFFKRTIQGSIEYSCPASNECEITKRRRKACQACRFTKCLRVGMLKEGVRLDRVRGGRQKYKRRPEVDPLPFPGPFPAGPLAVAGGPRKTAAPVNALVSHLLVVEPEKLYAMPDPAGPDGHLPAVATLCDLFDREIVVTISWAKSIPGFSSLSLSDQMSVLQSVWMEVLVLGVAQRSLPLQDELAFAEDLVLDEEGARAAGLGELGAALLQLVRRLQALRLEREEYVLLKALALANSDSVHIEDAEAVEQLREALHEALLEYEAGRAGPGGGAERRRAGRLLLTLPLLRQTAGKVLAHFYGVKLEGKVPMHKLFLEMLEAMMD
Estrogen-related receptor gamma (Homo sapiens), sequence (P62508 whole entry, looked up, the tested form may be a part): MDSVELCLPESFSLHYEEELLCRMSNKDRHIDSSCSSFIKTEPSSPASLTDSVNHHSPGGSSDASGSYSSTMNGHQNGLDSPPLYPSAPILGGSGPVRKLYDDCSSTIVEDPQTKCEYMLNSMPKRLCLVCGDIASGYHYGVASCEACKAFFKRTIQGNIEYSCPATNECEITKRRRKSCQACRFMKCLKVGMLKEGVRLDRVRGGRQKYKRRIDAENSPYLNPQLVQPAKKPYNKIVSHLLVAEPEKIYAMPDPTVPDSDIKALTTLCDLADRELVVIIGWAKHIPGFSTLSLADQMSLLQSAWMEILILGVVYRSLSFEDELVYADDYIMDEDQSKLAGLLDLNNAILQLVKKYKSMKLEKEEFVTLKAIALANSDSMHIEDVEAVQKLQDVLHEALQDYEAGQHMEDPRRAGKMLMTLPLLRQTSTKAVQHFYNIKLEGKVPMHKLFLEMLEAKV

## CC(C)(C#N)c1cc(Cn2cncn2)cc(C(C)(C)C#N)c1
[1]
  outcome: inactive
[2]
  outcome: inactive
[3]
  outcome: inactive
[4]
  outcome: inactive
[5]
  outcome: inactive
[6]
  outcome: inactive

## CC(C)OP(=O)(CP(=O)(OC(C)C)OC(C)C)OC(C)C
[1]
  outcome: inactive
[2]
  outcome: inactive
[3]
  outcome: inactive
[7]
  outcome: inactive
[5]
  outcome: inactive
[6]
  outcome: inactive

## CC(C#N)(CCC(=O)O)N=NC(C)(C#N)CCC(=O)O (stereo not given)
[1]
  outcome: inactive
[2]
  outcome: inactive
[3]
  outcome: inactive
[4]
  outcome: inactive
[5]
  outcome: inactive
[8]
  outcome: inactive

## C=CC(=O)OCCn1c(=O)n(CCOC(=O)C=C)c(=O)n(CCOC(=O)C=C)c1=O
[1]
  outcome: inactive
[2]
  outcome: inactive
[3]
  AC50: 4.16 µM (active)
[4]
  outcome: inactive
[5]
  AC50: 8.6 µM (active)
[6]
  outcome: inactive
[8]
  outcome: inactive

## CCN(CC)c1ccc(C(=C2C=CC(=[N+](CC)CC)C=C2)c2ccc(S(=O)(=O)O)cc2S(=O)(=O)[O-])cc1
[1]
  outcome: inactive
[2]
  outcome: inactive
[3]
  outcome: inactive
[4]
  outcome: inactive
[5]
  outcome: inactive
[9]
  outcome: inactive
[6]
  outcome: inactive
[8]
  outcome: inactive

## Nc1cc([N+](=O)[O-])ccc1Cl
[1]
  outcome: inactive
[2]
  outcome: inactive
[3]
  outcome: inactive
[4]
  outcome: inactive
[5]
  outcome: inactive
[6]
  outcome: inactive

## COC(=O)C1=C(C)NC(C)=C(C(=O)OCCN(C)Cc2ccccc2)C1c1cccc([N+](=O)[O-])c1 (stereo not given)
[1]
  outcome: inactive
[2]
  AC50: 131 µM (active)
[3]
  AC50: 0.227 µM (active)
[7]
  outcome: inactive
[5]
  outcome: inactive
[9]
  outcome: inactive

## N#Cc1ccccc1
[1]
  outcome: inactive
[2]
  outcome: inactive
[3]
  outcome: inactive
[4]
  outcome: inactive
[5]
  outcome: inactive
[6]
  outcome: inactive
[8]
  outcome: inactive

## COc1ccc(Cl)cc1C
[1]
  outcome: inactive
[2]
  outcome: inactive
[3]
  outcome: inactive
[4]
  outcome: inactive
[5]
  outcome: inactive
[9]
  outcome: inactive
[6]
  outcome: inactive
[8]
  outcome: inactive

## CCCC(=O)c1cc(O)c(O)cc1O
[1]
  outcome: inactive
[2]
  outcome: inactive
[3]
  outcome: inactive
[7]
  outcome: inactive
[5]
  outcome: inactive
[9]
  outcome: inactive
[6]
  outcome: inactive
[8]
  outcome: inactive

## Cc1cccc(C)c1[N+](=O)[O-]
[1]
  outcome: inactive
[2]
  outcome: inactive
[3]
  outcome: inactive
[5]
  outcome: inactive

## CC[C@]12CCCN3CCc4c(n(c5ccccc45)[C@@](O)(C(=O)OC)C1)[C@@H]32
[1]
  outcome: inactive
[2]
  outcome: inactive
[3]
  outcome: inactive
[4]
  outcome: inactive
[5]
  outcome: inactive
[6]
  outcome: inactive
[8]
  outcome: inactive

## CC1CCC(C(C)CS)CC1S (stereo not given)
[1]
  outcome: inactive
[2]
  outcome: inactive
[3]
  outcome: inactive
[4]
  outcome: inactive
[5]
  outcome: inactive
[9]
  outcome: inactive
[6]
  outcome: inactive

## CCCCNC(=O)NS(=O)(=O)c1ccc(N)cc1
[1]
  outcome: inactive
[2]
  outcome: inactive
[3]
  outcome: inactive
[4]
  outcome: inactive
[5]
  outcome: inactive

## CC(=O)O[C@]1(C(C)=O)CC[C@H]2[C@@H]3C[C@H](C)C4=CC(=O)CC[C@]4(C)[C@H]3CC[C@@]21C
[1]
  outcome: inactive
[2]
  outcome: inactive
[3]
  AC50: 17.1 µM (active)
[7]
  outcome: inactive
[5]
  outcome: inactive
[6]
  outcome: inactive

## CCCCCCCCC=O
[1]
  outcome: inactive
[2]
  outcome: inactive
[3]
  outcome: inactive
[4]
  outcome: inactive
[5]
  outcome: inactive
[6]
  outcome: inactive
[8]
  outcome: inactive

## NCCCN1CCOCC1
[1]
  outcome: inactive
[2]
  outcome: inactive
[3]
  outcome: inactive
[5]
  outcome: inactive

## COc1cc2ncnc(Nc3cccc(Cl)c3)c2cc1OC
[1]
  AC50: 13.4 µM (active)
[2]
  outcome: inactive
[3]
  AC50: 12.7 µM (active)
[7]
  outcome: inactive
[5]
  AC50: 8.13 µM (active)
[6]
  outcome: inactive

## CC(C)(C)c1cc(CCC(=O)NN)cc(C(C)(C)C)c1O
[1]
  outcome: inactive
[2]
  outcome: inactive
[3]
  outcome: inactive
[4]
  outcome: inactive
[5]
  outcome: inactive
[9]
  outcome: inactive
[6]
  outcome: inactive

## O=CCCc1ccccc1
[1]
  outcome: inactive
[2]
  outcome: inactive
[3]
  outcome: inactive
[4]
  outcome: inactive
[5]
  outcome: inactive
[9]
  outcome: inactive

## COc1nc(C)nc(N)n1
[1]
  outcome: inactive
[2]
  outcome: inactive
[3]
  outcome: inactive
[5]
  outcome: inactive

## CC(C)C1CCC(O)CC1 (stereo not given)
[1]
  outcome: inactive
[2]
  outcome: inactive
[3]
  outcome: inactive
[5]
  outcome: inactive

## O=C(O)CN(CCN(CC(=O)O)CC(=O)O)CCN(CC(=O)O)CC(=O)O
[1]
  outcome: inactive
[2]
  outcome: inactive
[3]
  outcome: inactive
[4]
  outcome: inactive
[5]
  outcome: inactive
[9]
  outcome: inactive
[6]
  outcome: inactive
[8]
  outcome: inactive

## CCCCCCCCC
[1]
  outcome: inactive
[2]
  outcome: inactive
[3]
  outcome: inactive
[7]
  outcome: inactive
[5]
  outcome: inactive
[9]
  outcome: inactive
[6]
  outcome: inactive

## Cc1ccc(C=O)cc1
[1]
  outcome: inactive
[2]
  outcome: inactive
[3]
  outcome: inactive
[7]
  outcome: inactive
[5]
  outcome: inactive
[9]
  outcome: inactive
[6]
  outcome: inactive

## CCCC/C=C\CCCCCCCCCC=O
[1]
  outcome: inactive
[2]
  outcome: inactive
[3]
  outcome: inactive
[4]
  outcome: inactive
[5]
  outcome: inactive
[9]
  outcome: inactive
[6]
  outcome: inactive
[8]
  outcome: inactive
